From PubChem BioAssay AID2435 (The Scripps Research Institute Molecular Screening Center, 2010)
Among all 320,000 compounds or so, about 1,000 (0.31%) were called active. The sample as a whole holds a higher share of actives than the screen did. Values without a mark were called inactive.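 The calls were made as follows: active = activation above the mean of all tested compounds plus 3 SD, cutoff set per screening run (cut at about 20% in these data); inactive = the rest.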

Target: Oxytocin receptor (Homo sapiens) (UniProt P30559)
Sequence (P30559 whole entry, looked up): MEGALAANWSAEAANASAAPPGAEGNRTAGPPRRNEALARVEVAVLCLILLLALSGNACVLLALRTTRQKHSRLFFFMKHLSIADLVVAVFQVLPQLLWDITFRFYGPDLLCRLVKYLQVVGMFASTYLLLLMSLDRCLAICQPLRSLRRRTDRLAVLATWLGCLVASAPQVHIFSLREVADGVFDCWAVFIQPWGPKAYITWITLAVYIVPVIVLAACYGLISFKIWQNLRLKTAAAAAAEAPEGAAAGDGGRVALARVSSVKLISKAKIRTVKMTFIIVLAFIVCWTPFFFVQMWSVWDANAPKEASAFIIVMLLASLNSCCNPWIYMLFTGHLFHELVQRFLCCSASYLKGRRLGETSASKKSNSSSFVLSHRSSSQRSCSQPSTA
Test: human OXTR agonists, primary screen, fluorescence, CHO-OTR cells, Fluo-8 calcium (AID 2435);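 also: peak over basal fluorescence ratio from a 100 s FLIPR kinetic read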
Conditions: Fluo-8 calcium fluorescence, at 3 µM, stronger effect = higher value

In order of rising activation:
1. O=C(c1cc2nc(-c3ccccc3)cc(-c3ccccc3)n2n1)N1CCC2(CC1)OCCO2  -2.27%
2. CC(=O)NC(=O)NC(C)Cc1ccccc1 (stereo not given)  -0.72%
3. CC(Cc1ccccc1)NC=O (stereo not given)  -0.34%
4. O=C(Cc1ccc(Cl)cc1)NCCN1CCN(C(=O)Cc2ccc(Cl)cc2)CC1  1.31%

In the case of CC(Cc1ccccc1)NCCC(c1ccccc1)c1ccccc1 (stereo not given), the activation is reported as 23.9% (active).
